Measurements from PubChem BioAssay (NCATS).
Inconclusive results are not listed. A call without a number means that no potency is given here. Calls of active or inactive are those of the source. The call rests on the fitted dose curve; in most records, active means well fitted inhibition curve with a large enough effect; inconclusive means small, poorly fitted or top-dose-only effect; inactive means flat fitted curve, though single readings scatter. Peptide text beside a SMILES is read from it.

Tests used:
Test in all cases: qHTS profiling for inhibitors of Plasmodium falciparum proliferation (AID 504749); further: nearly all actives have a fitted effect of over 60% in size
Conditions in all cases: P. falciparum in erythrocytes, SYBR Green DNA, 72 h; series mostly up to 28.7 µM
CP335 = system: CP335
How it was run: (§1)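 Each compound contacts P. falciparum-infected red blood cells for 72 h at 37 C; lysis buffer (Tris, EDTA, saponin, Triton X, SYBR Green I) is added and fluorescence measured next morning; values normalized to controls.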

DFO2036 = system: DFO2036
How it was run: as §1

DIV14 = system: DIV14
How it was run: as §1

DIV17 = system: DIV17
How it was run: as §1

DIV30 = system: DIV30
How it was run: as §1

Dd2 = system: Dd2
How it was run: as §1

ECU = system: ECU
How it was run: as §1

FAB9 = system: FAB9
How it was run: as §1

GB4 = system: GB4
How it was run: as §1

HB3 = system: HB3
How it was run: as §1

ICS = system: ICS
How it was run: as §1

JCK = system: JCK
How it was run: as §1

N140 = system: N140
How it was run: as §1

P93_24 = system: P93_24
How it was run: as §1

P94_40 = system: P94_40
How it was run: as §1

PAD = system: PAD
How it was run: as §1

PC15 = system: PC15
How it was run: as §1

PC26 = system: PC26
How it was run: as §1

PC49 = system: PC49
How it was run: as §1

SC27B = system: SC27B
How it was run: as §1
Potency means the concentration at half of the fitted maximal effect.

SMILES | Potency (CP335) | Potency (DFO2036) | Potency (DIV14) | Potency (DIV17) | Potency (DIV30) | Potency (Dd2) | Potency (ECU) | Potency (FAB9) | Potency (GB4) | Potency (HB3) | Potency (ICS) | Potency (JCK) | Potency (N140) | Potency (P93_24) | Potency (P94_40) | Potency (PAD) | Potency (PC15) | Potency (PC26) | Potency (PC49) | Potency (SC27B)
CC(C)(S)[C@@H](N)C(=O)O | inactive | inactive | inactive | inactive | inactive | inactive | inactive | inactive | inactive | inactive | inactive | inactive | inactive | inactive | inactive | inactive | inactive | inactive | inactive | inactive
Nc1cccc2c1CN(C1CCC(=O)NC1=O)C2=O (stereo not given) | inactive | inactive | inactive | inactive | inactive | inactive | inactive | inactive | inactive | inactive | inactive | inactive | inactive | inactive | inactive | inactive | inactive | inactive | inactive | inactive
Clc1ccc(C(Cn2ccnc2)OCc2ccsc2Cl)c(Cl)c1 (stereo not given) | 4780 nM (active) | 3160 nM (active) | 1900 nM (active) | 1690 nM (active) | 4780 nM (active) | 3160 nM (active) | 1410 nM (active) | – | 1690 nM (active) | 3160 nM (active) | 1000 nM (active) | 5010 nM (active) | 2820 nM (active) | 2240 nM (active) | 4470 nM (active) | 1000 nM (active) | 4470 nM (active) | 3380 nM (active) | 4470 nM (active) | 2000 nM (active)
CCOC(=O)c1c(C)n(C)c2ccc(O)cc12 | inactive | inactive | inactive | inactive | inactive | inactive | inactive | inactive | inactive | inactive | inactive | inactive | – | inactive | inactive | inactive | inactive | inactive | inactive | inactive
CCC(C)(Oc1ccc(C2(c3ccc(OC(C)(CC)C(=O)O)cc3)CCCCC2)cc1)C(=O)O (stereo not given) | inactive | inactive | inactive | inactive | inactive | inactive | inactive | inactive | inactive | inactive | inactive | inactive | inactive | inactive | inactive | inactive | inactive | inactive | inactive | inactive
COc1ccc(C2(C#N)CCC(C(=O)O)CC2)cc1OC1CCCC1 (stereo not given) | inactive | inactive | inactive | inactive | inactive | inactive | inactive | inactive | inactive | inactive | inactive | inactive | inactive | inactive | inactive | inactive | inactive | inactive | inactive | inactive
C=CCc1cc(OC)c(O)c(C(=O)NCCO)c1 | inactive | inactive | inactive | inactive | inactive | inactive | inactive | inactive | inactive | inactive | inactive | inactive | inactive | inactive | inactive | inactive | inactive | inactive | inactive | inactive
Cc1cc(=O)c2c(O)c3c(O)cc(=O)c4c3c3c(cc(O)c1c23)C(C)(C)C=4O | 2390 nM (active) | 1120 nM (active) | 2390 nM (active) | 2690 nM (active) | – | 1260 nM (active) | 2000 nM (active) | inactive | 2130 nM (active) | 2000 nM (active) | 355 nM (active) | – | 1000 nM (active) | 2240 nM (active) | 2000 nM (active) | 2510 nM (active) | 3980 nM (active) | – | 7940 nM (active) | 1580 nM (active)
COC(=O)[C@H](Cc1ccccc1)NC(=O)[C@@H](N)CC(=O)O (H-Asp-Phe-OMe) | inactive | inactive | inactive | inactive | inactive | inactive | inactive | inactive | inactive | inactive | inactive | inactive | inactive | inactive | inactive | inactive | inactive | inactive | inactive | inactive
Oc1ccc(OCc2ccccc2)cc1 | inactive | inactive | inactive | inactive | inactive | inactive | inactive | inactive | inactive | inactive | – | inactive | inactive | inactive | inactive | inactive | inactive | inactive | inactive | inactive
Cc1ncc([N+](=O)[O-])n1CC(C)O (stereo not given) | inactive | inactive | inactive | inactive | inactive | inactive | inactive | inactive | inactive | inactive | inactive | inactive | inactive | inactive | inactive | inactive | inactive | inactive | inactive | inactive
O=C(O)CCNC(=O)c1ccc(N=Nc2ccc(O)c(C(=O)O)c2)cc1 | inactive | inactive | inactive | inactive | inactive | – | inactive | inactive | inactive | – | inactive | inactive | inactive | inactive | inactive | inactive | inactive | inactive | inactive | inactive
CCN(CC)CCOc1ccc(Cc2ccccc2)cc1 | inactive | inactive | – | inactive | inactive | inactive | inactive | inactive | inactive | inactive | inactive | inactive | inactive | inactive | inactive | inactive | inactive | inactive | inactive | inactive
CS(=O)(=O)OCCCCOS(C)(=O)=O | inactive | inactive | inactive | inactive | inactive | inactive | inactive | inactive | inactive | inactive | inactive | inactive | inactive | inactive | inactive | inactive | inactive | inactive | inactive | inactive
CCCc1cc(=O)[nH]c(=S)[nH]1 | inactive | inactive | inactive | inactive | inactive | inactive | inactive | inactive | inactive | inactive | inactive | inactive | inactive | inactive | inactive | inactive | inactive | inactive | inactive | inactive
COC(=O)C1=C(C)NC(C)=C(C(=O)OCCCN2CCC(c3ccccc3)(c3ccccc3)CC2)C1c1cccc([N+](=O)[O-])c1 (stereo not given) | 4260 nM (active) | 7940 nM (active) | 3380 nM (active) | 4260 nM (active) | 4780 nM (active) | 3550 nM (active) | 4470 nM (active) | – | 1900 nM (active) | 8910 nM (active) | 1410 nM (active) | – | 5010 nM (active) | 3980 nM (active) | 4470 nM (active) | 10000 nM (active) | 11200 nM (active) | 6010 nM (active) | – | 3550 nM (active)
CC(C)c1ccc2oc3nc(N)c(C(=O)O)cc3c(=O)c2c1 | inactive | inactive | inactive | inactive | inactive | inactive | – | inactive | inactive | inactive | inactive | inactive | inactive | inactive | inactive | – | inactive | inactive | inactive | –
Cc1c(OCC(F)(F)F)ccnc1CS(=O)c1nc2ccccc2[nH]1 (stereo not given) | inactive | inactive | – | inactive | inactive | inactive | inactive | inactive | inactive | inactive | – | inactive | inactive | inactive | inactive | inactive | inactive | inactive | inactive | inactive
CN(C)c1ccc2nc3ccc(=[N+](C)C)cc-3sc2c1 | 37.9 nM (active) | 70.8 nM (active) | 26.9 nM (active) | 19 nM (active) | 67.5 nM (active) | 39.8 nM (active) | 25.1 nM (active) | 31.6 nM (active) | 30.1 nM (active) | 22.4 nM (active) | 7.1 nM (active) | – | 56.2 nM (active) | 31.6 nM (active) | 44.7 nM (active) | 31.6 nM (active) | – | 67.5 nM (active) | inactive | 63.1 nM (active)
CN(C)C(=O)COC(=O)Cc1ccc(OC(=O)c2ccc(N=C(N)N)cc2)cc1 | inactive | inactive | inactive | inactive | inactive | – | inactive | inactive | inactive | inactive | inactive | inactive | inactive | inactive | inactive | inactive | inactive | inactive | inactive | inactive
O=C(O)c1cc(=O)c2c(OCC(O)COc3cccc4oc(C(=O)O)cc(=O)c34)cccc2o1 | inactive | inactive | inactive | inactive | inactive | inactive | inactive | inactive | inactive | inactive | inactive | inactive | inactive | inactive | inactive | inactive | inactive | inactive | inactive | inactive
Cc1cc2c(s1)Nc1ccccc1N=C2N1CCN(C)CC1 | inactive | inactive | inactive | inactive | inactive | inactive | inactive | inactive | – | inactive | inactive | inactive | inactive | inactive | inactive | inactive | inactive | – | inactive | inactive
CCCCCCCCCCCCCCCCCCCCCCO | inactive | inactive | inactive | inactive | inactive | inactive | inactive | inactive | inactive | inactive | inactive | inactive | inactive | inactive | inactive | inactive | inactive | inactive | inactive | inactive
C[Se]CCC(N)C(=O)O (stereo not given) | inactive | inactive | inactive | inactive | inactive | inactive | inactive | inactive | inactive | inactive | inactive | inactive | inactive | inactive | inactive | inactive | inactive | inactive | inactive | inactive
COc1cc2c(cc1OC)C1CC(=O)C(CC(C)C)CN1CC2 (stereo not given) | inactive | inactive | inactive | inactive | inactive | inactive | inactive | inactive | inactive | inactive | inactive | inactive | inactive | inactive | inactive | inactive | inactive | inactive | inactive | inactive
COC1=C(OC)C(=O)C(CCCCCCCCCCO)=C(C)C1=O | inactive | inactive | inactive | – | inactive | inactive | inactive | inactive | – | inactive | inactive | inactive | inactive | inactive | – | inactive | inactive | inactive | inactive | inactive
CC1(C)CCC(C)(C)c2cc(NC(=O)c3ccc(C(=O)O)cc3)ccc21 | inactive | inactive | inactive | inactive | inactive | inactive | inactive | inactive | inactive | inactive | inactive | inactive | inactive | inactive | inactive | inactive | inactive | inactive | inactive | inactive
